C diff growth – inhibitors of Clostridium difficile growth. Clostridium difficile clinical isolate growth, OD600, 24 h; active compounds read low. growth activity, negative = inhibition, % at 16 µg/mL (by protocol). 86,000 compounds, 0.25% hits. AID 1259249;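 active means mean growth activity at or below -80% and every replicate also at or below -80%; inconclusive means mean at or below -80% but some replicate above -80%; inactive means mean growth activity above -80%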;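 further: 0% = DMSO wells and -100% = levofloxacin 16 µg/mL wells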
T cruzi growth-1 – blocks T. cruzi growth in NIH3T3 culture | T. cruzi beta-gal in NIH3T3, GalScreen luminescence, 90 h | AID 624255 | 77,000 compounds, 5.9% hits | inhibition, % at 8.34 µM;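 active means mean inhibition above about 93%, with at least 55% of replicates each passing it, limit read from the data, passing the limit was not always enough; inconclusive means only one of those two conditions holds; inactive means neither condition holds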
Pf Dd2 growth – inhibitors of Plasmodium falciparum Dd2 growth | P. falciparum Dd2 growth, SYBR Green, 72 h; active compounds read low | activity change, % at 10 µM | 94,000 compounds, 2.3% hits | AID 1159554; in the data active means activity change below about -80%; inconclusive means no clear call, values can overlap the other calls
T cruzi growth-2 – inhibitors of T. cruzi proliferation. shares compounds with T cruzi growth-1. T. cruzi beta-gal in NIH3T3, GalScreen luminescence, 90 h. inhibition, % at 8.35 µM. 5,600 compounds, 72% hits. AID 651739;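 active means mean replicate inhibition above about 95% and at least 55% of replicates individually reaching it, limit read from the data; inconclusive means only one of the two criteria is met; inactive means neither criterion is met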
T cruzi growth-3 – Trypanosoma cruzi proliferation inhibition | shares compounds with T cruzi growth-1 | T. cruzi beta-gal in NIH3T3, GalScreen luminescence, 90 h | inhibition, % at 2.09 µM | 5,600 compounds, 21% hits;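 active means mean inhibition above about 95%, with at least 55% of replicates also reaching it, limit read from the data; inconclusive means meets just one of the two conditions; inactive means meets neither condition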;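 further: plate controls were neutral control median for no effect and positive control median for full effect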
3T3 cytotox – cytotoxicity in mouse NIH/3T3 fibroblasts | AID 651742 | NIH/3T3 viability, CellTiter-Glo ATP luminescence, 90 h | shares compounds with T cruzi growth-1 | cytotoxicity (signal decrease), % at 8.35 µM | 5,600 compounds, 14% hits;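 active means mean signal decrease across replicates above about 35% based on untreated-well scatter, with enough replicates individually passing, limit read from the data; inconclusive means no rule stated though some were filed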;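 further: 0% = median of neutral control wells and 100% = median of positive control wells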
NIH3T3 tox 2 – NIH/3T3 (mouse) viability loss; shares compounds with T cruzi growth-1; NIH/3T3 viability, CellTiter-Glo ATP luminescence, 90 h; inhibition, % at 24.9 µM; 5,600 compounds, 56% hits; AID 651744;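 active means mean loss of cell viability signal at or above a set limit, and enough replicates individually reaching it; inconclusive means meets only the mean limit or only the replicate share; inactive means meets neither condition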;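 further: 0% = median of neutral control wells and 100% = median of positive control wells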
The depositor's hits bear a star. Compounds with a hit are over-represented: about 6.8% of the library has one in this group of screens.

For CO[C@@H]1CN(C)C(=O)c2ccc(NC(=O)c3ccccc3F)cc2OC[C@@H](C)N(C(=O)c2ccccc2F)C[C@H]1C the results were T cruzi growth-1 18 and Pf Dd2 growth -19.
Screening Cc1ccc(S(=O)(=O)Nc2ccc3c(c2)C(=O)N([C@H](C)CO)C[C@@H](C)[C@H](CN(C)Cc2ccc4c(c2)OCO4)O3)cc1 returned C diff growth -1, T cruzi growth-1 65 and Pf Dd2 growth 21.
For COc1ccc(S(=O)(=O)Nc2ccc3c(c2)C(=O)N([C@H](C)CO)C[C@H](C)[C@H](CN(C)Cc2ccc(Cl)c(Cl)c2)OCCCC[C@H](C)O3)cc1 the results were C diff growth 15 and Pf Dd2 growth -59.
For CN(C)C(=O)[C@@H]1[C@@H](CO)[C@@H]2Cn3c(ccc(-c4ccccc4)c3=O)[C@H]1N2C(=O)C1CCC1 the results were C diff growth -3, T cruzi growth-1 active, T cruzi growth-2 55, T cruzi growth-3 -19, 3T3 cytotox -14 and NIH3T3 tox 2 7.
For C[C@H](CO)N1C[C@H](C)[C@H](CN(C)Cc2cccnc2)Oc2cc(-c3ccccc3F)ccc2S1(=O)=O the results were C diff growth 1, T cruzi growth-1 87 and Pf Dd2 growth -2.
`COc1ccccc1NC(=O)N1CCCCN2[C@H](CO)[C@H](c3ccc(C#Cc4ccccc4)cc3)[C@@H]2C1` gave C diff growth -3, T cruzi growth-1 78 and Pf Dd2 growth inconclusive.
Screening C[C@@H](O)C#Cc1cnc2c(c1)C(=O)N([C@@H](C)CO)C[C@H](C)[C@@H](CN(C)Cc1ccccn1)O2 returned C diff growth 0, T cruzi growth-1 -43 and Pf Dd2 growth 13.
`O=C(Nc1ccc(F)cc1)N1CCCCN2[C@H](CO)[C@@H](c3ccc(-c4ccncc4)cc3)[C@@H]2C1` gave C diff growth 16, T cruzi growth-1 17 and Pf Dd2 growth 26.
CC=Cc1ccc2n(c1=O)C[C@@H]1[C@@H](CO)[C@H](C(=O)NC3Cc4ccccc4C3)N(CC3CCCC3)[C@H]21 (mixture of isomers) was read as C diff growth 31 and Pf Dd2 growth 36.
Screening COc1ccc(C#Cc2cnc3c(c2)C(=O)N([C@@H](C)CO)C[C@H](C)[C@@H](CN(C)C(=O)CC2CC2)O3)cc1 returned C diff growth -2, T cruzi growth-1 97*, Pf Dd2 growth -67, T cruzi growth-2 60, T cruzi growth-3 31, 3T3 cytotox -8 and NIH3T3 tox 2 26.
`C[C@@H]1CCCCO[C@H](CN(C)Cc2ccc3c(c2)OCO3)[C@H](C)CN([C@@H](C)CO)C(=O)c2cc(NC(=O)Nc3ccc(C(F)(F)F)cc3)ccc2O1` gave C diff growth -39, T cruzi growth-1 122*, Pf Dd2 growth -86*, T cruzi growth-2 96*, T cruzi growth-3 116*, 3T3 cytotox 122* and NIH3T3 tox 2 104*.
Screening C[C@@H]1CCCCO[C@@H](CN(C)C(=O)Nc2ccc(C(F)(F)F)cc2)[C@H](C)CN([C@H](C)CO)C(=O)c2cc(NS(=O)(=O)c3ccc(Cl)cc3)ccc2O1 returned C diff growth 2, T cruzi growth-1 inconclusive, Pf Dd2 growth -38, T cruzi growth-2 77, T cruzi growth-3 118*, 3T3 cytotox -5 and NIH3T3 tox 2 3.
Cc1ccccc1-c1ccc2c(c1)O[C@@H](CN(C)C(=O)Nc1ccccc1)[C@@H](C)CN([C@H](C)CO)S2(=O)=O was read as C diff growth 1, T cruzi growth-1 31 and Pf Dd2 growth -17.
`CN(C)C(=O)c1cccc(-c2ccc([C@@H]3[C@H](CO)N4CCCCN(CCC(F)(F)F)C[C@@H]34)cc2)c1` gave C diff growth 1, T cruzi growth-1 -4 and Pf Dd2 growth 0.
`Cc1noc(C)c1S(=O)(=O)Nc1ccc2c(c1)C(=O)N([C@H](C)CO)C[C@@H](C)[C@H](CN(C)S(=O)(=O)c1cn(C)cn1)OCCCC[C@@H](C)O2` gave C diff growth 12, T cruzi growth-1 29 and Pf Dd2 growth 24.
Screening COCC#Cc1ccc([C@@H]2[C@H]3CN(S(=O)(=O)c4ccc(OC)cc4)CCCCN3[C@H]2CO)cc1 returned C diff growth -4, T cruzi growth-1 99*, Pf Dd2 growth -20, T cruzi growth-2 100*, T cruzi growth-3 43, 3T3 cytotox 4 and NIH3T3 tox 2 31*.
C[C@H]1CN([C@@H](C)CO)C(=O)Cc2cc(NC(=O)CCCCCC(=O)Nc3ccccc3N)ccc2O[C@H]1CN(C)C(=O)Nc1cccc2ccccc12 was read as C diff growth -4 and Pf Dd2 growth 47.
`C[C@@H]1CN([C@@H](C)CO)C(=O)c2cc(C#CC3(O)CCCC3)cnc2O[C@H]1CN(C)Cc1cccnc1` gave C diff growth 1, T cruzi growth-1 -39 and Pf Dd2 growth 32.
For Cc1noc(C)c1S(=O)(=O)Nc1ccc2c(c1)C(=O)N([C@H](C)CO)C[C@H](C)[C@H](CN(C)S(=O)(=O)c1ccc(Cl)cc1)OCCCC[C@@H](C)O2 the results were C diff growth -4, T cruzi growth-1 31 and Pf Dd2 growth -65.
For OC[C@H]1Nc2ccc(C#Cc3ccccc3)cc2[C@@H]2[C@H]1CCN2Cc1nccs1 the results were C diff growth 51, T cruzi growth-1 98*, Pf Dd2 growth -47, T cruzi growth-2 97*, T cruzi growth-3 101*, 3T3 cytotox -3 and NIH3T3 tox 2 104*.
`C[C@@H]1CN([C@@H](C)CO)C(=O)c2cc(NC(=O)C3CC3)ccc2O[C@H]1CN(C)C(=O)Nc1ccccc1` gave C diff growth -3, T cruzi growth-1 3 and Pf Dd2 growth -2.
`C[C@@H]1CN([C@@H](C)CO)C(=O)c2cc(NC(=O)Cn3cnnn3)ccc2O[C@@H]1CN(C)Cc1ccc2c(c1)OCO2` gave C diff growth -1, T cruzi growth-1 -4 and Pf Dd2 growth 3.
N#C[C@@H]1[C@@H](c2ccc(C#Cc3ccccc3F)cc2)[C@@H](CO)N1C(=O)C1CCCCC1 was read as C diff growth 3, T cruzi growth-1 102*, Pf Dd2 growth -28, T cruzi growth-2 109*, T cruzi growth-3 70, 3T3 cytotox -9 and NIH3T3 tox 2 80*.
For Cc1cccc(-c2ccc([C@H]3[C@H]4CN(C(=O)c5ccncc5)CCCCN4[C@H]3CO)cc2)c1 the results were C diff growth 12, T cruzi growth-1 32 and Pf Dd2 growth 2.
